About 83,000 compounds went through this panel and 20% of them were active in at least one assay; those are over-represented in the sample as a whole.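 Testing used 96-well plates and a 48-hour single-concentration exposure. Example: -40 means 40% of the starting cells died.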 Values without a mark were called inactive. Active and inactive are the calls of the source. Rule for the calls: active = growth percent below 10; inactive = the rest.

Among the test systems are T-47D breast; MDA-MB-435 melanoma; SW-620 colon; MCF7 breast; HCT-116 colon; HCC-2998 colon; KM12 colon; BT-549 breast.
Test in all cases: NCI-60 one-dose screen, 48 h (100 = growth as untreated, 0 = no growth, -100 = all killed)
Holding throughout (settings): 10 µM unless noted

With `COc1ccc(-c2csc(NC(=O)CSc3nc(-c4ccccc4)cc(=O)[nH]3)n2)cc1`, the growth with T-47D breast is 15.1%; in the experiment with MDA-MB-435 melanoma, 49.9%; in the experiment on SW-620 colon, 93.5%; in the experiment on MCF7 breast it was 50.7%; with HCT-116 colon it was 35.8%; in the experiment with HCC-2998 colon it was 83.5%. Besides, the growth in the experiment on KM12 colon is 73.9%.
Take `COc1ccc(CC(C#N)c2cc3ccccc3[nH]2)cc1` (stereo not drawn): the growth in the experiment with T-47D breast was 85.5%; with SW-620 colon, 93.6%; with MCF7 breast it was 94%; in the experiment on HCT-116 colon, 92.3%; in the experiment with HCC-2998 colon, 87.5%; with KM12 colon, 84.7%.
In the case of `COC(=O)/C=C1/SC(=Nc2ccc(C)cc2)N(CCc2c[nH]c3ccc(O)cc23)C1=O`, the growth in the experiment on T-47D breast was 35%; in the experiment with MDA-MB-435 melanoma, 14.9%; with SW-620 colon it was 44.2%; in the experiment on MCF7 breast it was 18.6%; with HCT-116 colon, 16.9%; with HCC-2998 colon it was 46.7%. Also, the growth in the experiment with KM12 colon was 43.6%.
Regarding `CC(=O)N(N=Nc1ccccc1)c1cccc2ccccc12`, the growth in the experiment with T-47D breast is 84.7%; with MDA-MB-435 melanoma, 97.8%; in the experiment with SW-620 colon it was 55.8%; in the experiment on MCF7 breast, 76.8%; with HCT-116 colon, 56.4%; with HCC-2998 colon it was 94.7%. In addition, the growth in the experiment on KM12 colon is 108%.
With `O=C(NNc1nccc(Nc2ccc(S(=O)(=O)Nc3ccncc3)cc2)n1)c1ccccc1`, the growth is 92.6% with T-47D breast; 105% in the experiment with MDA-MB-435 melanoma; 106% in the experiment with SW-620 colon; 94% in the experiment on MCF7 breast; 99.2% in the experiment with HCT-116 colon; 21.4% in the experiment on HCC-2998 colon. In addition, the growth in the experiment on KM12 colon was 101%.
For the molecule `CC(C)N1CN2C(=S)NC3C2N(C1)C(=S)N3C` (stereo not drawn), the growth in the experiment on T-47D breast was 92.4%; in the experiment with SW-620 colon, 101%; with MCF7 breast, 93%; with HCT-116 colon, 105%; with HCC-2998 colon, 113%; in the experiment with KM12 colon, 94.4%.
On to `COC(=O)c1c2c(c(C)[n+]([O-])c1C)C(=O)C(NCc1ccc(Cl)cc1)=CC2=O`, for which the growth in the experiment on T-47D breast was 37.5%; in the experiment on MDA-MB-435 melanoma, 9.83% (active); in the experiment with SW-620 colon, 45.9%; in the experiment with MCF7 breast, 35.9%; in the experiment on HCT-116 colon, 11.5%; in the experiment with HCC-2998 colon, 59.6%. In addition, in the experiment on KM12 colon, the growth was 48.8%.
For `CCCCCC(=O)OCC(=O)O[C@@H]1C[C@]2(C(C)C)O[C@@]1(C)[C@@H]1CC[C@@H](C)[C@H]1[C@@H]2OC(=O)/C=C/c1ccccc1`, the growth is 21.4% in the experiment on T-47D breast; 99.4% in the experiment on MDA-MB-435 melanoma; 48.9% with SW-620 colon; 26.8% in the experiment on MCF7 breast; 74% in the experiment on HCT-116 colon; 88.5% in the experiment on HCC-2998 colon. The growth with KM12 colon is 85%.
In the case of `CC(C)(C)[Si](C)(C)O[C@H]1C(=O)C=CN2CC=C[C@@H]12`, the growth in the experiment with T-47D breast was 92% [100 µM]; with MDA-MB-435 melanoma it was 102% [100 µM]; in the experiment on SW-620 colon, 104% [100 µM]; in the experiment with MCF7 breast it was 96.5% [100 µM]; in the experiment with HCT-116 colon it was 92.9% [100 µM]; in the experiment on HCC-2998 colon it was 111% [100 µM]. Further, the growth in the experiment on KM12 colon was 104% [100 µM].
For the molecule `CCN1CCN(c2cc(C(=O)Nc3nc(-c4cc(OC)c(OC)c(OC)c4)cs3)cc(C(F)(F)F)c2)CC1`, the growth in the experiment with T-47D breast is 43.7%; with MDA-MB-435 melanoma, 74.4%; with SW-620 colon, 65.6%; in the experiment on MCF7 breast, 39.8%; with HCT-116 colon, 33.4%; in the experiment on HCC-2998 colon it was 43.9%. In addition, the growth in the experiment with KM12 colon is 71.1%.
Turning to `COc1cc(CNS(=O)(=O)c2ccc(C)cc2)ccc1OCc1cn(-c2ccc(Br)cc2)nn1`, the growth in the experiment with T-47D breast is 101%; in the experiment with MDA-MB-435 melanoma, 101%; in the experiment on SW-620 colon, 99.1%; in the experiment on MCF7 breast, 88%; in the experiment on HCT-116 colon, 100%; in the experiment with KM12 colon, 103%.
Regarding `Cc1cc(Cl)ccc1NC(=O)c1cc2ccccc2cc1O`, the growth was 12.6% in the experiment with T-47D breast; 30.1% with MDA-MB-435 melanoma; 11.2% in the experiment on SW-620 colon; 2.86% (active) in the experiment on MCF7 breast; 7.95% (active) in the experiment with HCT-116 colon; 15% in the experiment with HCC-2998 colon. Moreover, the growth with KM12 colon is 7.04% (active).
Turning to `O=C(c1ccc(-c2ccccc2)cc1)c1ccc([N+](=O)[O-])cc1`, the growth with T-47D breast was 92.8%; with BT-549 breast, 94.5%; in the experiment with SW-620 colon it was 101%; in the experiment with MCF7 breast, 95.9%; in the experiment with HCT-116 colon, 92.6%; in the experiment with KM12 colon, 97%.
As to `COc1cc(/C=C/C(=O)c2cccc(Nc3nc(Nc4ccccc4)nc(Nc4ccccc4)n3)c2)cc(OC)c1OC`, the growth with T-47D breast is 42.2%; in the experiment on MDA-MB-435 melanoma, 68.8%; in the experiment with SW-620 colon it was 35.4%; in the experiment with MCF7 breast, 22.9%; with HCT-116 colon, 15.1%; with HCC-2998 colon it was 16.7%. In addition, the growth in the experiment with KM12 colon is 52.7%.
With `COc1cccc(CNc2ncnc3c2ncn3C2OC(CO)C(O)C2O)c1O` (stereo not drawn), the growth in the experiment with T-47D breast was 16.6%; in the experiment with BT-549 breast, -9.05% (active); with SW-620 colon it was 6.4% (active); in the experiment on MCF7 breast, 65.5%; in the experiment with HCT-116 colon, 10.2%; in the experiment with KM12 colon it was 36.6%.
On to `N#CC1=C(c2ccc(Cl)cc2)Nc2c(c(-c3ccc(Cl)cc3)nn2-c2ccccc2)C12C(=O)Nc1ccc(Cl)cc12` (stereo not drawn), for which the growth with T-47D breast was 42.3%; in the experiment on MDA-MB-435 melanoma, 55.1%; with SW-620 colon, 54.8%; in the experiment with MCF7 breast it was 33.2%; in the experiment on HCT-116 colon it was 26.1%; with HCC-2998 colon, 69.1%. In addition, in the experiment with KM12 colon, the growth was 27.7%.
`COc1ccc(C(=S)N2CCN(c3ccccc3Cl)CC2)cc1OC`: the growth was 79% in the experiment with T-47D breast; 91.7% in the experiment on MDA-MB-435 melanoma; 106% with SW-620 colon; 106% in the experiment with MCF7 breast; 87.1% in the experiment with HCT-116 colon; 123% in the experiment on KM12 colon.

These data come from PubChem BioAssay (NCI).
